Values joined by “and” are separate entries in the source; they are usually repeats but may differ in a detail not shown here. Equal entries are not always repeated. In all, about 410,000 compounds went through this assay and about 2,400 (0.59%) were called active. The sample as a whole holds a higher share of actives than the screen did. Values without a mark were called inactive. Cut-off read from the data, not from the text of the source: active = max activation above about 30%; inactive = the rest.

Sequence of D(3) dopamine receptor (Homo sapiens) (P35462 whole entry, looked up): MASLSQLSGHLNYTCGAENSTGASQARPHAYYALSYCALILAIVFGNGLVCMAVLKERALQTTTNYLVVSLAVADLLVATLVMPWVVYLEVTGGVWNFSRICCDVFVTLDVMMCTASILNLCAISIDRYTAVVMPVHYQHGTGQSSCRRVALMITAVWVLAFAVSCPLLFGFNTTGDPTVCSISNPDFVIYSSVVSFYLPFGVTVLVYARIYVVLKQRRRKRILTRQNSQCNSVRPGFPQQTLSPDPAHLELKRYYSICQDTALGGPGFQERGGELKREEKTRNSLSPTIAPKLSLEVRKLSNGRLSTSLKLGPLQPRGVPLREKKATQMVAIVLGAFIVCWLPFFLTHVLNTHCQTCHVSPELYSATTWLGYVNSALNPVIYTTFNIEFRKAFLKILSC

For this assay, the target named is D(3) dopamine receptor (Homo sapiens) (UniProt P35462). Description: qHTS of D3 Dopamine Receptor Agonist: qHTS. Note: 0% is about no effect. Particulars: D3R DiscoveRx beta-arrestin cells, luminescence, 90 min; hits give high values. Put shortly:
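Cells at 1500/well, incubated overnight, then treated with pinned compounds (dopamine as control) for 90 min at 37 degrees C. DiscoveRx reagent added for 30 - 60 minutes at room temperature; luminescence read.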
On the technique in general: In qHTS, concentration-response curves come from the screen itself.
Regarding `Fc1ccc2[nH]c3c(N4CCN(Cc5ccc6c(c5)OCO6)CC4)ncnc3c2c1`, the max activation was 9.79%. With `COc1cc2c(cc1CNC[C@H]1O[C@@H](n3cnc(C(N)=O)n3)[C@H](O)[C@@H]1O)OCO2` the figure was 4.9%; with `COc1ccccc1NC(=O)c1oc2ccccc2c1NC(=O)C(C)C`, 2.74%; with `CCOC(=O)c1cc(-c2ccccc2C)n(Cc2cc(C)no2)n1`, 59.5% (active). Regarding `CCN(CCCNC(=O)c1c(C)oc2ncn(CC(C)C)c(=O)c12)Cc1ccccc1`, the max activation is -16.4%. With `CCOC(=O)c1c(NC(=O)c2cc(-c3ccc(Cl)cc3)on2)sc2c1CCCC2` the figure was -8.12%. Regarding `C=O`, the max activation is 7.37%. To `Cc1ccc(C(=O)Nc2cc3c(cc2N2CCCC2)n(C)c(=O)c(=O)n3C)cc1` belongs -5.76%; to `CCCCNc1c(-c2cccc(Sc3ccc(OC)cc3)c2)nc2ccccn12`, 13.9%. Take `CCCc1ccc(-c2c(C)sc(NC(=O)c3ccnn3C)c2C#N)cc1`: the max activation is 57.1% (active). With `CC(CCc1ccccc1)NC(=O)c1cnc(Cl)c(Cl)c1` (stereo not given) the figure was -0.183%; with `COc1ccc(N2CCN(C(=O)CSCc3nc(-c4ccccc4Cl)oc3C)CC2)cc1`, 13.9%; with `COc1cccc2c1cc1c(=O)n(CC(=O)N3CCN(c4ccccc4)CC3)nc(C)n12`, 5.49%. To `CCOc1ccc(NC(=O)C/C(C)=N/NC(=O)Cc2cccs2)cc1` belongs 5.68%; to `CC(C)Oc1ccc(CNC(=O)C2CCN(c3nc4ccccc4n(C)c3=O)CC2)cc1`, -5.52%.

Consider `Cc1ccccc1CSc1nc2c([nH]c3ccccc32)c(=O)n1C`, for which the max activation was -3.75%. With `CCOc1ccc(Nc2nc(Cc3nnc(SCC(=O)c4ccc(C)cc4)o3)cs2)cc1` the figure was 22.4%; with `CS(=O)(=O)NC(=O)CCC/C=C\C[C@H]1C(=O)C[C@@H](O)[C@@H]1/C=C/[C@H](O)COc1ccccc1`, -14.2%; with `COC(=O)C1CC2=C(CC(C)(C)CC2=O)N(c2ccccc2)C1=O` (stereo not given), 32.1% (active).

Take `CCC1CN(S(=O)(=O)c2cc(-c3cc(C)no3)ccc2C)c2cc(C)ccc2O1` (stereo not given): the max activation is -8.75%. With `COc1cccc2c1cc1c(=O)n(CC(=O)N3CCN(c4cccc(Cl)c4)CC3)nc(C)n12` the figure was 9.45%.

As to `Cc1ccc(N(CC(=O)NCc2ccc(Cl)cc2)S(=O)(=O)N(C)C)cc1`, the max activation was 1.16%.

As to `CCN(C(=O)c1sc2cc(OC)ccc2c1Cl)c1ccccc1`, the max activation is -6.98%. With `CCN1C(=NCCc2cccnc2)N[C@@H](c2ccccc2)C(C(=O)OC)=C1C` the figure was -55.8%; with `Cc1cc(C)c(NC(=O)Cn2c(SCC(=O)NCc3ccccc3)nc3ccccc32)c(C)c1`, -11.4%; with `O=S(=O)(c1ccc2nc(NCc3ccccc3Cl)ccc2c1)N1CCCCC1`, -23.2%.

Consider `Cc1cccc(C(CC(=O)NCC2(c3ccccc3)CCCC2)c2ccccc2)c1O` (stereo not given), for which the max activation is -11.1%.

Turning to `COc1ccc(OC)c(-c2csc(-c3c(N)c(C(=O)c4ccccc4)n4ccccc34)n2)c1`, the max activation was -12%. With `COc1ccc([C@H]2CC(=O)C=C(c3ccc(CO)cc3)C2)cc1` the figure was 10.9%. With `CCCCSc1ncnc2c1sc1nc(N3CCOCC3)c3c(c12)CCCC3`, the max activation was -9.06%. With `CCOC(=O)Cn1c(=O)n(-c2ccccc2OC)c2nc(-c3cccc(F)c3)nc(C(N)=O)c21`, the max activation was 4.17%. To `Cn1nnc2c(N3CCN(c4ccccc4)CC3)ncnc21` belongs 1.99%.

In the case of `Cc1cc(NS(=O)(=O)c2ccc(NC(=O)c3ccccc3C)cc2)nc(C)n1`, the max activation is 0.492%.

Turning to `COC(=O)c1ccc(NC(=O)c2cc(S(=O)(=O)N3CCC(C)CC3)cn2C)cc1`, the max activation is -4.24%. With `COc1ccc(CNC(=O)C(C)NCc2ccccc2Cl)cc1` (stereo not given), the max activation is -7.27%. Take `O=C(COC(=O)c1cc(=O)[nH]c2ccccc12)Nc1nc(-c2cccc(Br)c2)cs1`: the max activation was 38.6% (active).

As for `CC(=O)Nc1ccc(C(=O)CSc2nnc(Cc3ccccc3)o2)cc1`, the max activation is 46.1% (active). In the case of `COc1ccc(NC(C)=O)cc1NC(=O)CN1CCN(C2c3ccccc3-c3ccccc32)CC1`, the max activation is 46.6% (active). Turning to `COc1ccc2cc(C3=CC(=O)C[C@H](c4ccc5c(c4)OCO5)C3)ccc2c1`, the max activation is 38.7% (active).

`COc1ccc(N)cc1NC(=O)CN1CCOCC1`: the max activation was 3.16%. `COc1ccccc1NC(=O)c1sc2nc(C)c(C(=O)Nc3ccc(Cl)cc3)c(-c3ccc(Br)cc3)c2c1N`: the max activation was -10.3%. For the compound `COC(=O)c1cc(NC(=O)CC2C(=O)NCCN2C(=O)c2ccc(F)cc2)cc(C(=O)OC)c1` (stereo not given), the max activation was 5.37%. Regarding `O=C(Nc1ccon1)c1nc[nH]c1C(=O)NCc1ccccc1`, the max activation was 12.3%. Regarding `CN(C)c1ccnc(Oc2ccc(F)cc2)c1C#N`, the max activation is 2.14%.

Turning to `O=C(NC1CCCCC1)c1ccc2c(c1)N(Cc1ccc(Cl)cc1)C(=O)c1ccccc1S2=O` (stereo not given), the max activation was 3.22%. With `Cc1nnc(NC(=O)CSc2nc3c([nH]c4ccccc43)c(=O)n2-c2cccc(Cl)c2)s1` the figure was 16.6%; with `NC(=O)C1CCN(C(=O)COc2ccc3c4c(c(=O)oc3c2)CCC4)CC1`, -9.64%.

As to `CCS(=O)(=O)N1CCC(N2CCN(c3ccccc3)CC2)CC1`, the max activation is 64.6% (active). For the compound `Cc1ccccc1OCC(=O)Nc1c(C(=O)Nc2ccccc2F)oc2ccccc12`, the max activation is -10.6%. `Cc1nc(SCCOc2ccc(Cl)cc2)[nH]c(=O)c1Cc1ccccc1`: the max activation was 1.02%.

Turning to `CCOC(=O)c1sc(NC(=O)/C=C/c2ccc(C(C)C)cc2)c(C(=O)OCC)c1C`, the max activation was -9.68%. In the case of `COc1ccc(-c2cn3c(n2)sc2cc(C(=O)Nc4ccccc4F)ccc23)cc1`, the max activation was 35.4% (active). For the compound `CC(O)COc1ccccc1` (stereo not given), the max activation is 8.58%. To `C[C@H](NC(=O)c1nc[nH]c1C(=O)N[C@@H](C)C(=O)OC(C)(C)C)C(=O)OC(C)(C)C` belongs -3.39%.

For `COc1cc(C(=O)N2CCOCC2)cc(OC)c1OC`, the max activation was 4.3% and 9.01%. To `Cc1ccc(CNC(=O)Cc2cn(C)c3ccccc23)cc1` belongs -3.47%; to `CCCCn1nc(C(=O)OCC(=O)Nc2sccc2C(N)=O)c2ccccc2c1=O`, 39.2% (active).

With `CO[C@]1(NC(=O)CSC(F)F)C(=O)N2C(C(=O)O)=C(CSc3nnnn3CCO)CO[C@H]21`, the max activation is 4.38%. `CC(C)CCNC(=O)c1[nH]c(C(F)(F)F)nc1-c1ccccc1`: the max activation is 83.5% (active). With `CCC(C)c1ccc(O)c(/C=N/O)c1` (stereo not given), the max activation is -1.03%. Take `COc1ccc(CCNC(=O)COc2cc(C)cc3oc(=O)c(C)c(C)c23)cc1OC`: the max activation is 42.4% (active).

With `Cc1ccc(NC(=O)c2oc3ccc(S(=O)(=O)N4CCCCC4)cc3c2C)cc1Cl`, the max activation is -12.7%. To `Cc1ccc(CNC(=O)[C@@H](NC(=O)Cc2ccccc2)C(C)C)cc1` belongs -1.46%.

On to `COc1cc(CNCc2ccc3c(c2)OCO3)c([N+](=O)[O-])cc1OC`, for which the max activation is -8.17%. As to `COc1ccc2c(c1)c(=Cc1ccc(N(C)C)cc1)c1cc(-c3ccccc3)[n+](C)n12`, the max activation is 1.19%. To `COc1ccccc1C(=O)NC(CCSC)C(=O)N1CCN(C/C=C/c2ccccc2)CC1` (stereo not given) belongs -0.587%; to `Cc1cc(C)cc(NC(=O)CSc2nc(=O)n(CCN3CCOCC3)c3c2CCC3)c1`, 0.821%; to `O=C(c1ccco1)N1CCN(Cc2cccc(C(F)(F)F)c2)CC1`, 8.47%. With `C=CCOc1c2ccc(C(=O)N(CC)c3ccc(OC)cc3)cc2nn1C` the figure was 36.4% (active); with `O=C1CSc2ccc(S(=O)(=O)NCc3ccccc3)cc2N1`, -4.53%. With `CN(Cc1ccccc1)C(=O)c1cc2c(=O)n(C)c3ccccc3c2s1` the figure was -16.8%. For `CCCCN(CC)CCCNC(=O)c1nn(C)c2c1CS(=O)(=O)c1ccccc1-2`, the max activation is 31.8% (active).

As to `CCOC(=O)[C@H](CCc1ccccc1)N[C@@H](C)C(=O)N1CC2(C[C@H]1C(=O)O)SCCS2`, the max activation is -2.59%. To `COc1ccc(-c2csc(-c3c(N)c(C(=O)c4ccc(OC)c(OC)c4)n4ccccc34)n2)cc1` belongs 4.7%. With `O=C(O)CCCCC(=O)O` the figure was 2.29%; with `CS(=O)(=O)N(Cc1ccc(Cl)cc1)c1ccc(C(=O)NCCSCc2ccco2)cc1`, 0.47%. On to `COc1ccc(C(=O)Nc2cccc(C(=O)OCc3cc(=O)n4c5c(sc4n3)CCCC5)c2)cc1`, for which the max activation was -9.48%. `N#Cc1ccc(-c2ccc(Cl)cc2)nc1Oc1ccc(F)cc1`: the max activation was 34.7% (active).

For the compound `Cc1ccc(OCCSc2nc(-c3cccs3)nc3cc(=O)[nH]n23)cc1Cl`, the max activation is 6.63%. With `O=C(O)CCC(=O)O` the figure was 17.7%. With `COc1ccc(C(=O)O/N=C(\N)Cc2ccc(Cl)cc2Cl)cc1OC` the figure was 36.2% (active); with `CCCS(=O)(=O)c1ncc(Cl)c(C(=O)Nc2scc(-c3ccccc3)c2C(=O)OCC)n1`, -8.93%; with `NC(=O)c1ncn([C@@H]2O[C@H](CN=C3NS(=O)(=O)c4ccccc43)[C@@H](O)[C@H]2O)n1`, 40.4% (active). With `Cc1cc(C(=O)Nc2cccc(C(F)(F)F)c2)c2c(C)nn(-c3cccc(F)c3)c2n1` the figure was 8.25%; with `CCc1ccc(S(=O)(=O)c2nnn3c2nc(N2CCN(CC)CC2)c2sccc23)cc1`, 5.12%.

The record behind these values is PubChem BioAssay AID652048 (National Center for Advancing Translational Sciences (NCATS), 2013).
